From paper PMC5540273 (PLoS ONE, 2017)

Tests used:
Conditions in all cases: concentration: 1 μM, replicates: in singlicate; n = 1
IKK-alpha = test system: T1, IKK-alpha
T1 construct: gene CHUK

IKK-beta = test system: T2, IKK-beta
T2 construct: gene IKBKB

IKK-epsilon = test system: T3, IKK-epsilon
T3 construct: gene IKBKE

INSRR = test system: INSRR
INSR = test system: INSR
IRAK1 = test system: IRAK1
IRAK3 = test system: IRAK3
IRAK4 = test system: IRAK4
ITK = test system: ITK
[1] = test system: JAK1(JH1domain-catalytic)
[2] = test system: JAK1(JH2domain-pseudokinase)
[3] = test system: JAK2(JH1domain-catalytic)
[4] = test system: JAK3(JH1domain-catalytic)
JNK1 = test system: T4, JNK1
T4 construct: gene MAPK8

JNK2 = test system: T5, JNK2
T5 construct: gene MAPK9

JNK3 = test system: T6, JNK3
T6 construct: gene MAPK10

KIT-autoinhibited = test system: KIT-autoinhibited
KIT = test system: KIT
LATS1 = test system: LATS1
LATS2 = test system: LATS2
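Also: KINOMEscan kinase panel screen.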

Structure (SMILES): Nc1ncc(-c2cccnc2)c2scc(-c3ccc4c(c3)CCN4C(=O)Cc3ccccc3)c12 [GSK683281]
- %Inh (IKK-alpha): 0%
- %Inh (IKK-beta): 11%
- %Inh (IKK-epsilon): 46%
- %Inh (INSRR): 0%
- %Inh (INSR): 0%
- %Inh (IRAK1): 10%
- %Inh (IRAK3): 17%
- %Inh (IRAK4): 5%
- %Inh (ITK): 18%
- %Inh [1]: 19%
- %Inh [2]: 1%
- %Inh [3]: 14%
- %Inh [4]: 0%
- %Inh (JNK1): 22%
- %Inh (JNK2): 37%
- %Inh (JNK3): 9%
- %Inh (KIT-autoinhibited): 7%
- %Inh (KIT): 98.5%
- %Inh (LATS1): 0%
- %Inh (LATS2): 19%

Structure (SMILES): O=C(Nc1cccc(Oc2ccc3nc(NC(=O)C4CC4)cn3n2)c1)c1ccccc1C(F)(F)F
- %Inh (IKK-alpha): 0%
- %Inh (IKK-beta): 0%
- %Inh (IKK-epsilon): 0%
- %Inh (INSRR): 0%
- %Inh (INSR): 0%
- %Inh (IRAK1): 0%
- %Inh (IRAK3): 5%
- %Inh (IRAK4): 0%
- %Inh (ITK): 0%
- %Inh [1]: 8%
- %Inh [2]: 7%
- %Inh [3]: 43%
- %Inh [4]: 29%
- %Inh (JNK1): 0%
- %Inh (JNK2): 0%
- %Inh (JNK3): 0%
- %Inh (KIT-autoinhibited): 91.5%
- %Inh (KIT): 100%
- %Inh (LATS1): 0%
- %Inh (LATS2): 0%

Structure (SMILES): COc1cccc(-c2ccc3c(NC(=O)C4CC4)n[nH]c3n2)c1 [SB-710903]
- %Inh (IKK-alpha): 50%
- %Inh (IKK-beta): 26%
- %Inh (IKK-epsilon): 52%
- %Inh (INSRR): 0%
- %Inh (INSR): 0%
- %Inh (IRAK1): 57%
- %Inh (IRAK3): 0%
- %Inh (IRAK4): 27%
- %Inh (ITK): 6%
- %Inh [1]: 9%
- %Inh [2]: 0%
- %Inh [3]: 17%
- %Inh [4]: 0%
- %Inh (JNK1): 29%
- %Inh (JNK2): 14%
- %Inh (JNK3): 5%
- %Inh (KIT-autoinhibited): 0%
- %Inh (KIT): 15%
- %Inh (LATS1): 9%
- %Inh (LATS2): 10%

Structure (SMILES): COc1cc2c(cc1OCCN1CCNCC1)ncc1c3ccc(C#N)cc3[nH]c21
- %Inh (IKK-alpha): 46%
- %Inh (IKK-beta): 32%
- %Inh (IKK-epsilon): 61%
- %Inh (INSRR): 3%
- %Inh (INSR): 0%
- %Inh (IRAK1): 95.7%
- %Inh (IRAK3): 88%
- %Inh (IRAK4): 99.7%
- %Inh (ITK): 23%
- %Inh [1]: 0%
- %Inh [2]: 45%
- %Inh [3]: 64%
- %Inh [4]: 85%
- %Inh (JNK1): 13%
- %Inh (JNK2): 0%
- %Inh (JNK3): 0%
- %Inh (KIT-autoinhibited): 55%
- %Inh (KIT): 70%
- %Inh (LATS1): 0%
- %Inh (LATS2): 42%

Structure (SMILES): CN1CCN(CCCNc2nccc(-c3c(-c4ccc(F)cc4)nn4cc(C(F)(F)F)ccc34)n2)CC1 [GW621581]
- %Inh (IKK-alpha): 35%
- %Inh (IKK-beta): 23%
- %Inh (IKK-epsilon): 0%
- %Inh (INSRR): 0%
- %Inh (INSR): 0%
- %Inh (IRAK1): 0%
- %Inh (IRAK3): 0%
- %Inh (IRAK4): 7%
- %Inh (ITK): 0%
- %Inh [1]: 0%
- %Inh [2]: 0%
- %Inh [3]: 32%
- %Inh [4]: 0%
- %Inh (JNK1): 58%
- %Inh (JNK2): 91.7%
- %Inh (JNK3): 91.9%
- %Inh (KIT-autoinhibited): 0%
- %Inh (KIT): 7%
- %Inh (LATS1): 0%
- %Inh (LATS2): 0%

Structure (SMILES): COc1cc(Nc2ncc3c(C)nc(-c4cc5ccccc5[nH]4)n3n2)cc(OC)c1OC [GW869516]
- %Inh (IKK-alpha): 0%
- %Inh (IKK-beta): 0%
- %Inh (IKK-epsilon): 0%
- %Inh (INSRR): 53%
- %Inh (INSR): 4%
- %Inh (IRAK1): 2%
- %Inh (IRAK3): 20%
- %Inh (IRAK4): 0%
- %Inh (ITK): 43%
- %Inh [1]: 0%
- %Inh [2]: 98.5%
- %Inh [3]: 54%
- %Inh [4]: 11%
- %Inh (JNK1): 11%
- %Inh (JNK2): 0%
- %Inh (JNK3): 0%
- %Inh (KIT-autoinhibited): 22%
- %Inh (KIT): 72%
- %Inh (LATS1): 0%
- %Inh (LATS2): 0%

Structure (SMILES): Cl.Cl.NCC(NC(=O)c1cc(-c2ccccc2)c(-c2ccnc3[nH]ccc23)s1)c1ccccc1 (centres unmarked) [GSK1321561]
- %Inh (IKK-alpha): 1%
- %Inh (IKK-beta): 3%
- %Inh (IKK-epsilon): 0%
- %Inh (INSRR): 0%
- %Inh (INSR): 12%
- %Inh (IRAK1): 40%
- %Inh (IRAK3): 15%
- %Inh (IRAK4): 0%
- %Inh (ITK): 11%
- %Inh [1]: 29%
- %Inh [2]: 0%
- %Inh [3]: 41%
- %Inh [4]: 50%
- %Inh (JNK1): 48%
- %Inh (JNK2): 57%
- %Inh (JNK3): 45%
- %Inh (KIT-autoinhibited): 0%
- %Inh (KIT): 12%
- %Inh (LATS1): 3%
- %Inh (LATS2): 11%

Structure (SMILES): CCn1c(-c2nonc2N)nc2c(C#CC(C)(C)O)nc(OC[C@H](N)c3ccccc3)cc21 [GSK943949]
- %Inh (IKK-alpha): 0%
- %Inh (IKK-beta): 0%
- %Inh (IKK-epsilon): 13%
- %Inh (INSRR): 0%
- %Inh (INSR): 0%
- %Inh (IRAK1): 0%
- %Inh (IRAK3): 0%
- %Inh (IRAK4): 8%
- %Inh (ITK): 0%
- %Inh [1]: 19%
- %Inh [2]: 0%
- %Inh [3]: 8%
- %Inh [4]: 4%
- %Inh (JNK1): 0%
- %Inh (JNK2): 0%
- %Inh (JNK3): 0%
- %Inh (KIT-autoinhibited): 4%
- %Inh (KIT): 0%
- %Inh (LATS1): 59%
- %Inh (LATS2): 100%

Structure (SMILES): COC(=O)Nc1nc2ccc(Oc3ccc(NC(=O)Nc4cc(C(F)(F)F)ccc4F)cc3)cc2n1C.Cl [GW692089]
- %Inh (IKK-alpha): 77%
- %Inh (IKK-beta): 18%
- %Inh (IKK-epsilon): 0%
- %Inh (INSRR): 0%
- %Inh (INSR): 0%
- %Inh (IRAK1): 18%
- %Inh (IRAK3): 0%
- %Inh (IRAK4): 0%
- %Inh (ITK): 0%
- %Inh [1]: 3%
- %Inh [2]: 0%
- %Inh [3]: 22%
- %Inh [4]: 0%
- %Inh (JNK1): 2%
- %Inh (JNK2): 37%
- %Inh (JNK3): 0%
- %Inh (KIT-autoinhibited): 5%
- %Inh (KIT): 100%
- %Inh (LATS1): 0%
- %Inh (LATS2): 0%

Structure (SMILES): Cc1cccc(NC(=O)Nc2ccc(Oc3ncnc4ccn(C)c34)cc2)c1
- %Inh (IKK-alpha): 27%
- %Inh (IKK-beta): 8%
- %Inh (IKK-epsilon): 0%
- %Inh (INSRR): 0%
- %Inh (INSR): 0%
- %Inh (IRAK1): 0%
- %Inh (IRAK3): 0%
- %Inh (IRAK4): 0%
- %Inh (ITK): 0%
- %Inh [1]: 0%
- %Inh [2]: 30%
- %Inh [3]: 0%
- %Inh [4]: 9%
- %Inh (JNK1): 9%
- %Inh (JNK2): 0%
- %Inh (JNK3): 0%
- %Inh (KIT-autoinhibited): 97%
- %Inh (KIT): 100%
- %Inh (LATS1): 5%
- %Inh (LATS2): 0%
